Measured values taken from PubChem BioAssay (EPA / NIEHS).
Calls of active or inactive are those of the source. How the source made its calls: active means hit-call score of the fitted dose curve at least 0.9, where 1 is the maximum; inactive means score below 0.9.

Key:
Details in all cases: mRNA level, 48 h; actives raise or lower the signal
[1] = read-out: Forkhead box O1 (FOXO1), FOXO1 (gene 2308); assay: LTEA_HepaRG_FOXO1: Life Technologies and Expression Analysis (LTEA) Assay for Forkhead box O1 (FOXO1) using HepaRG (AID 2283456)
Procedure, shortened: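 Using one lot of HepaRG hepatic cells kept in 0.5% DMSO, the team applied test chemicals in duplicate, half-log dilutions from 100 uM, for 48 h. Expression, normalised to ACTB/GAPDH/POLR2A, was compared with vehicle in either direction.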

[2] = read-out: growth arrest and DNA damage 45 (GADD45A), GADD45A (gene 1647); assay: LTEA_HepaRG_GADD45A: Life Technologies and Expression Analysis (LTEA) Assay for growth arrest and DNA damage 45 (GADD45A) using HepaRG (AID 2283458)
Procedure, shortened: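 Transcript induction or loss, quantified by TaqMan qRT-PCR against three housekeeping genes, is the read-out. HepaRG cells received chemicals for 48 h across eight half-log concentrations from 100 uM in 0.5% DMSO; gain and loss fitted relative to DMSO.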

[3] = read-out: Forkhead box O3 (FOXO3), FOXO3 (gene 2309); assay: LTEA_HepaRG_FOXO3: Life Technologies and Expression Analysis (LTEA) Assay for Forkhead box O3 (FOXO3) using HepaRG (AID 2283459)
Procedure, shortened: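 Gene-expression endpoint: FOXO3 transcript level by qRT-PCR in HepaRG cultures treated 48 h with chemicals up to 100 uM (half-log, 0.5% DMSO vehicle).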

[4] = read-out: ABC Transporter (ABCB1), ABCB1 (gene 5243); assay: LTEA_HepaRG_ABCB1: Life Technologies and Expression Analysis (LTEA) Assay for ABC Transporter (ABCB1) using HepaRG (AID 2283460)
Procedure, shortened: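 Human liver HepaRG line treated 48 h with up to 100 uM compound (eight half-log points, 0.5% DMSO); ABCB1 mRNA change fitted bidirectionally against DMSO controls.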

[5] = read-out: growth arrest and DNA damage 45 (GADD45B), GADD45B (gene 4616); assay: LTEA_HepaRG_GADD45B: Life Technologies and Expression Analysis (LTEA) Assay for growth arrest and DNA damage 45 (GADD45B) using HepaRG (AID 2283461)
Procedure, shortened: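 Human HepaRG monolayers receive chemicals for 48 h at eight half-log concentrations, highest 100 uM, in 0.5% DMSO. Expression is measured by TaqMan qRT-PCR and normalized to ACTB, GAPDH and POLR2A.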

[6] = read-out: ABC Transporter (ABCC3), ABCC3 (gene 8714); assay: LTEA_HepaRG_ABCC3: Life Technologies and Expression Analysis (LTEA) Assay for ABC Transporter (ABCC3) using HepaRG (AID 2283462)
Procedure, shortened: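 Transcriptional change of ABCC3 in HepaRG after 48 h treatment, determined by qRT-PCR normalized to endogenous controls. Concentrations spanned eight half-log steps to 100 uM in 0.5% DMSO.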

[7] = read-out: ABC Transporter (ABCB11), ABCB11 (gene 8647); assay: LTEA_HepaRG_ABCB11: Life Technologies and Expression Analysis (LTEA) Assay for ABC Transporter (ABCB11) using HepaRG (AID 2283463)
Procedure, shortened: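 Using HepaRG cultures held in 0.5% DMSO, chemicals were tested at half-log dilutions from 100 uM for 48 h. Induction or suppression of ABCB11 mRNA, normalized to ACTB, GAPDH and POLR2A, was fitted bidirectionally against vehicle.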

[8] = read-out: ABC Transporter (ABCC2), ABCC2 (gene 1244); assay: LTEA_HepaRG_ABCC2: Life Technologies and Expression Analysis (LTEA) Assay for ABC Transporter (ABCC2) using HepaRG (AID 2283464)
Procedure, shortened: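 After plating and 48 h culture, HepaRG medium is replaced with serum-free induction medium and chemicals are added (8 concentrations, max 100 uM, 0.5% DMSO) for 48 h. Total RNA then undergoes qRT-PCR for ABCC2 with housekeeping normalization.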

[9] = read-out: Broad substrate specificity ATP-binding cassette transporter ABCG2 (Homo sapiens) (UniProt Q9UNQ0); assay: LTEA_HepaRG_ABCG2: Life Technologies and Expression Analysis (LTEA) Assay for ABC Transporter (ABCG2) using HepaRG (AID 2283465)
Procedure, shortened: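 Gene expression of ABCG2 in HepaRG liver cells is quantified by qRT-PCR following 48 h exposure across an eight-point series topping at 100 uM. Values come from bidirectional fitting relative to DMSO vehicle.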

[10] = read-out: Peroxisomal acyl-coenzyme A oxidase 1 (ACOX1) gene, ACOX1 (gene 51); assay: LTEA_HepaRG_ACOX1: Life Technologies and Expression Analysis (LTEA) Assay for Peroxisomal acyl-coenzyme A oxidase 1 (ACOX1) gene using HepaRG (AID 2283467)
Procedure, shortened: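 Human HepaRG hepatic cultures, 48 h treatment with test chemicals up to 100 uM. ACOX1 expression read by qRT-PCR relative to 0.5% DMSO vehicle.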

[11] = read-out: Alkaline Phosphatase, Placental (ALPP) gene, ALPP (gene 250); assay: LTEA_HepaRG_ALPP: Life Technologies and Expression Analysis (LTEA) Assay for Alkaline Phosphatase, Placental (ALPP) gene using HepaRG (AID 2283468);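 on AC50: differentiated human HepaRG liver cells in serum-free induction medium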
Procedure, shortened: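 Using human liver HepaRG cells, chemicals are tested in duplicate over 48 h at half-log concentrations topping at 100 uM; phenobarbital 1 mM serves as induction control. ALPP mRNA change by qRT-PCR, bidirectional fit against vehicle.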

[12] = read-out: Bcl-2 (BAD) gene, BAD (gene 572); assay: LTEA_HepaRG_BAD: Life Technologies and Expression Analysis (LTEA) Assay for Bcl-2 (BAD) gene using HepaRG (AID 2283469)
Procedure, shortened: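 Activity values reflect up- or down-regulation of BAD mRNA in human HepaRG hepatic cells treated 48 h in serum-free medium, with eight-point half-log dosing capped at 100 uM and 0.5% DMSO vehicle.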

[13] = read-out: Bcl-2 (BAX) gene, BAX (gene 581); assay: LTEA_HepaRG_BAX: Life Technologies and Expression Analysis (LTEA) Assay for Bcl-2 (BAX) gene using HepaRG (AID 2283470)
Procedure, shortened: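 Cells were thawed, plated for 48 h, moved to serum-free induction medium and dosed for 48 h (highest concentration 100 uM, half-log steps, 0.5% DMSO). Total RNA was then analysed for BAX expression by qRT-PCR.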

[14] = read-out: adenosine kinase (ADK) gene, ADK (gene 132); assay: LTEA_HepaRG_ADK: Life Technologies and Expression Analysis (LTEA) Assay for adenosine kinase (ADK) gene using HepaRG (AID 2283471)
Procedure, shortened: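 Differentiated HepaRG cells dosed 48 h in serum-free induction medium, 0.5% DMSO vehicle, eight half-log concentrations from 100 uM, in duplicate. ADK mRNA by TaqMan qRT-PCR normalised to ACTB, GAPDH, POLR2A; bidirectional fit versus DMSO.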

[15] = read-out: Alpha-fetoprotein (AFP) gene, AFP (gene 174); assay: LTEA_HepaRG_AFP: Life Technologies and Expression Analysis (LTEA) Assay for Alpha-fetoprotein (AFP) gene using HepaRG (AID 2283472)
Procedure, shortened: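 Chemicals were tested on differentiated HepaRG cells for 48 hours at eight concentrations up to 100 uM, with 0.5% DMSO as vehicle. AFP expression was then quantified by qRT-PCR and analyzed for gain or loss relative to DMSO.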

[16] = read-out: BCL2L11 (gene 10018); assay: LTEA_HepaRG_BCL2L11: Life Technologies and Expression Analysis (LTEA) Assay for Bcl-2 (BCL2L11) gene using HepaRG (AID 2283473)
Procedure, shortened: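 Human hepatic HepaRG cultures are treated 48 h with test chemicals (maximum 100 uM, 0.5% DMSO vehicle). Expression of BCL2L11 is measured by qRT-PCR against ACTB, GAPDH and POLR2A, with activity in either direction scored relative to vehicle.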

[17] = read-out: Apolipoprotein A-V (APOA5) gene, APOA5 (gene 116519); assay: LTEA_HepaRG_APOA5: Life Technologies and Expression Analysis (LTEA) Assay for Apolipoprotein A-V (APOA5) gene using HepaRG (AID 2283474)
Procedure, shortened: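 Concentration-response of APOA5 expression in HepaRG: eight half-log doses to 100 uM, 48 h, qRT-PCR normalized to ACTB/GAPDH/POLR2A, bidirectional fitting with 0.5% DMSO as baseline.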

[18] = read-out: Apoptosis regulator Bcl-2 (Homo sapiens) (UniProt P10415); assay: LTEA_HepaRG_BCL2: Life Technologies and Expression Analysis (LTEA) Assay for Bcl-2 gene using HepaRG (AID 2283475)
Procedure, shortened: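 Plated human HepaRG cells are exposed to test chemicals for 48 h across eight concentrations from 100 uM downward in half-log steps (0.5% DMSO). BCL2 expression is then measured by qRT-PCR with housekeeping normalisation and fitted bidirectionally against vehicle.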

[19] = read-out: ATP-citrate lyase (ACLY), ACLY (gene 47); assay: LTEA_HepaRG_ACLY: Life Technologies and Expression Analysis (LTEA) Assay for ATP-citrate lyase (ACLY) using HepaRG (AID 2283466)
Procedure, shortened: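 ACLY expression changes in human HepaRG liver cells are quantified by qRT-PCR after 48 h exposure to test chemicals (maximum 100 uM, half-log steps). Values are fitted in both directions relative to 0.5% DMSO vehicle.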

Measured: AC50

Sequence of Broad substrate specificity ATP-binding cassette transporter ABCG2 (Homo sapiens) (Q9UNQ0 whole entry, looked up): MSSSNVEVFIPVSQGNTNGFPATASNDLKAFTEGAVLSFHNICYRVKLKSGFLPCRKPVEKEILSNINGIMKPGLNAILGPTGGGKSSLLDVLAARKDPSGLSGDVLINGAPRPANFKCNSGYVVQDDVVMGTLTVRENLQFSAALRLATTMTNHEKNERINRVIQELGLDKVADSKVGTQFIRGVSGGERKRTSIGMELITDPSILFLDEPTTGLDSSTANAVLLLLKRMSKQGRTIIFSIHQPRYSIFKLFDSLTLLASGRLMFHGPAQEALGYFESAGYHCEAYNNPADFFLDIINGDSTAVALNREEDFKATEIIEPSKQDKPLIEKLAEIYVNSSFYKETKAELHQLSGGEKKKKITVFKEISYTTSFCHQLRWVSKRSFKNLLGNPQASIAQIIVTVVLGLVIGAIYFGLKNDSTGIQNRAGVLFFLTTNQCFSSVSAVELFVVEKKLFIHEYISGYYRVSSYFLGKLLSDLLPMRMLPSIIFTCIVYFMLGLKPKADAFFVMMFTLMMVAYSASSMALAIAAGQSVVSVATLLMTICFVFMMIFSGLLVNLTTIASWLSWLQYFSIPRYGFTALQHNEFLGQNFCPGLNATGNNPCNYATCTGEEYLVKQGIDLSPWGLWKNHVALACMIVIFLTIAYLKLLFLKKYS
Sequence of Apoptosis regulator Bcl-2 (Homo sapiens) (P10415 whole entry, looked up): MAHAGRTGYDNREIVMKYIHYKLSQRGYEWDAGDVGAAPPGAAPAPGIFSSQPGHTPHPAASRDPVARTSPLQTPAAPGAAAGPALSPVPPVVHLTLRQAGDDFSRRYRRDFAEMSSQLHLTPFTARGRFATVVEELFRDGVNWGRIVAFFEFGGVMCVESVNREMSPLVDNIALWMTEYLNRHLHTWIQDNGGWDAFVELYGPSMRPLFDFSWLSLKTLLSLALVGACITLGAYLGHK

Cc1cc(SC2=C(O)C[C@@](CCc3ccc(N)cc3)(C(C)C)OC2=O)c(C(C)(C)C)cc1CO
active: [4] 2.44 µM | [7] 50 µM | [8] 2.16 µM
not listed: [19]
inactive: all other assays above

C=CCc1ccc(OC)c(OC)c1
active: [2] 9.92 µM
inactive: all other assays above

Cc1cc(Cc2ccc(N)c(C)c2)ccc1N
active: [4] 33.6 µM | [8] 50 µM
inactive: all other assays above

CCCCC(CC)COP(=O)(OCC(CC)CCCC)OCC(CC)CCCC (stereo unspecified)
active: [4] 8.5 µM
inactive: all other assays above

c1ccc2occc2c1
inactive: all assays above

O=NO
inactive: all assays above

CCCCCCCC(=O)OC
inactive: all assays above

CN(C)CCCN(C)CCCN(C)C
not listed: [19]
inactive: all other assays above

CN(C)CCCN1c2ccccc2Sc2ccc(Cl)cc21
active: [1] 79.2 µM | [5] 89.7 µM | [7] 24.7 µM | [8] 89.6 µM | [11] 11.8 µM | [14] 90.5 µM | [15] 26.6 µM | [16] 72.8 µM | [17] 85.8 µM
inactive: [2] | [3] | [4] | [6] | [9] | [19] | [12] | [13] | [18]

O=C1O[C@H]([C@H](O)CO)C(O)=C1O
not listed: [19]
inactive: all other assays above
